About 8,200 (3.7%) of roughly 220,000 compounds were called active. The list comes from a sample in which actives are over-represented; it also holds similar structures and randomly drawn compounds. Values without a mark were called inactive.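 The calls were made as follows: active = compounds that reduced the stress-induced luciferase reporter signal by more than about 70% of percent inhibition (limit read from the data); inactive = the rest.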

The assay is described as follows: inhibitors of CHOP promoter induction, primary screen, cell-based, unfolded protein response, luciferase reporter (AID 2732).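 Also: 0% = tunicamycin plus vehicle and 100% = wells without tunicamycin.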 The conditions noted are these: CHO-K1 CHOP-promoter luciferase, tunicamycin-induced, 15-18 h; at 10 µM; hits give high values. Background: In a reporter assay the amount or activity of a reporter protein is the signal.
The inhibition is the relative decrease from the control value, in per cent. As to `CC(C)(C)c1nc(NCC2CCCO2)c2nnn(Cc3ccccc3)c2n1` (centres undefined), the inhibition was 71.1% (active). For `CO/N=C(/CS(=O)(=O)c1ccc(Br)cc1)c1ccc(OC)cc1`, the inhibition is 83% (active).

For `CCCSc1nc2c(c(=O)[nH]c(=O)n2C)n1CCc1ccccc1`, the inhibition is 19.8%.

With `CCOc1cc(NC(=O)c2ccccn2)c(OCC)cc1NC(=O)c1ccc(OC)cc1`, the inhibition was -5.86%. In the case of `O=C(Nc1cccc(S(=O)(=O)NC2=NCCC2)c1)C1CCCCC1` it was 3.64%; in that of `Cc1ccc(Nc2nc(-c3ccc(O)cc3O)cs2)nc1`, 88.9% (active); in that of `COc1cccc(CNCCc2c[nH]c3ccccc23)c1OCc1ccccc1F`, 12.6%. For the compound `Cc1cccc(OCCCC(=O)Nc2ccc(S(=O)(=O)N3CCCC3)cc2)c1`, the inhibition is 89% (active). As for `Cc1cc(Oc2ccc(Cl)cc2)nc(SCC(=O)c2ccccc2)n1`, the inhibition is 70.2% (active).

For the compound `O=C(CC(c1ccccc1)c1cc(Cl)ccc1O)NCCN1CCOCC1` (centres undefined), the inhibition was -2.25%. The figure for `O=C(Nc1cccc(-c2nc3ccccc3[nH]2)c1)c1ccc(C(=O)Nc2cccc(-c3nc4ccccc4[nH]3)c2)cc1` is -38.4%; for `Cc1ccccc1NC(=O)c1ccc(COc2ccc3c(C)cc(=O)oc3c2)cc1` it is 73.8% (active).

Take `COc1ccc(-n2cnnc2SCC(=O)Nc2cccc([N+](=O)[O-])c2)cc1`: the inhibition is 5.96%. As to `Cc1nc(SCC(=O)Nc2cc(C)on2)c2c(C)c(C)sc2n1`, the inhibition is 69.6%.

With `CCOC(=O)C1=C(O)CSC1=Nc1cccc(Cl)c1`, the inhibition was 12.7%. On to `O=C(c1c(Cl)cccc1Cl)N1CCN(c2cccc3[nH]ccc23)CC1`, for which the inhibition was 12.1%. With `CC(Nc1nc(N2CCCC2)nc2ccccc12)c1ccccc1` (centres undefined), the inhibition is 34.2%. As for `O=C(O)c1ccccc1C(=O)Nc1ccccc1[N+](=O)[O-]`, the inhibition is -7.32%.

Turning to `CCN(CC)c1ccc(NC(=O)C2CCC(CNc3c(N4CCCC4)c(=O)c3=O)CC2)c(C)c1` (centres undefined), the inhibition was -9.36%. Turning to `CCOC(=O)N1CCN(c2c(NCCN3CCN(c4ccccc4F)CC3)c(=O)c2=O)CC1`, the inhibition was 18.8%. With `OC(CNCC1CCCO1)Cn1c2ccc(Br)cc2c2cc(Br)ccc21` (centres undefined), the inhibition is 108% (active). As for `COc1ccc(-c2noc(-c3cccc(OC)c3OC)n2)cc1OC`, the inhibition was 19%. On to `Oc1c(Cl)cc(Cl)c(Cl)c1Cc1c(O)c(Cl)cc(Cl)c1Cl`, for which the inhibition is 93.3% (active). In the case of `CCOc1c(Cl)cc(/C=N/O)cc1OC` it was 10.4%.

In the case of `O=c1c(/C=N/O)coc2ccc(Cl)cc12`, the inhibition is 3.04%.

As to `Cc1ccccc1NC(=O)Nc1ccccc1N1CCCCC1`, the inhibition was 28.6%. The figure for `CN(C)CCCn1c(SCCN2C(=O)c3ccccc3C2=O)nc2ccccc2c1=O` is 4.6%; for `Cc1ccc(C(=O)N/C(=C\c2ccco2)C(=O)NC2CCS(=O)(=O)C2)cc1` (centres undefined) it is 10.1%; for `COc1cc2c(cc1OC)C(/C=C/c1ccco1)=NCC2` it is 1.07%. Regarding `CCN1/C(=C\c2ccc3ccccc3[n+]2CC)Sc2cc(C)ccc21`, the inhibition is 87.5% (active). For `CCOC(=O)c1c(CC(C)C)csc1/N=C/C1=C(O)CCCC1=O`, the inhibition is 24.8%. For `CC(C)(C)NC(=O)NC(=O)COC(=O)C1(C)CC1(Cl)Cl` (centres undefined), the inhibition is 6.38%. With `Cn1cnc([N+](=O)[O-])c1Sc1n[nH]c(N)n1`, the inhibition is -10.3%. With `Cc1ccc(C(=O)c2c(NC(=O)c3ccncc3)sc3c2CCCC3)cc1`, the inhibition was 73.2% (active).

In the case of `CCc1cc(CNC(=O)CC2C(=O)NCCN2Cc2ccccc2C(F)(F)F)on1` (centres undefined), the inhibition was 20.4%. In the case of `C=C(C)C(=O)O[C@H]1C/C(C)=C\C(=O)/C=C(\C)[C@H](O)[C@@H]2OC(=O)C(=C)[C@@H]21` it was 107% (active); in that of `CSc1nc(C)cc(SC(C(C)=O)C(=O)Nc2ccccc2)n1` (centres undefined), 9.45%; in that of `COc1ccccc1NC(=O)CSc1nc2sc(C)c(C)c2c(=O)n1Cc1ccco1`, -22.1%. For the compound `O=C(CCl)Nc1cccc(CP(=O)(c2ccccc2)c2ccccc2)c1`, the inhibition is -134%.

On to `Cc1ccc(O)c(CNc2nc3ccccc3n2C)c1`, for which the inhibition is 11.9%. As for `CCOC(=O)Cc1cc(=O)[nH]c(/N=C(\N)Nc2ccc(OC)cc2)n1`, the inhibition is -6.01%.

For `Cc1ccc(NC(=O)C(=O)NCc2ccc(/C=N/NC(=O)c3c(C)nc4cc(C)ccn34)o2)cc1`, the inhibition is 78.9% (active).

On to `Cc1cc(OCCCCOc2ccc(C#N)cc2)ccc1[N+](=O)[O-]`, for which the inhibition was 32.1%. The figure for `COc1ccc(-c2nc(-c3ccccc3)no2)c(OC)c1` is 81.4% (active); for `O=C(O)[C@@H]1CCCN1c1ncnc2sc3c(c12)CCC3` it is -1.98%.

In the case of `CCOC(=O)c1c(NC(=O)CNC2CCCc3ccccc32)sc(C(N)=O)c1C` (centres undefined), the inhibition is 95.9% (active).

Consider `O=C(NCCCc1ccccc1)C1CCC(CNc2c(N3CCCCC3)c(=O)c2=O)CC1` (centres undefined), for which the inhibition is 0.92%. Regarding `COC(C[C@@H](O)[C@H](C)[C@H](O)COCc1ccccc1)OC`, the inhibition was 0.72%. As for `Cc1cccc(NC(=O)c2cccc(C(F)(F)F)c2)c1`, the inhibition is 2.04%. Take `CCCc1c(C(=O)O)cnn1-c1ccc(Cl)cc1`: the inhibition was -2.68%. With `O=C(Nc1ccc(Cl)cc1)/C(=C1\CCCN1)[N+](=O)[O-]`, the inhibition is -6.93%. For `Oc1ccc(/C=N/N(Cc2ccccc2)c2ccccc2)cc1`, the inhibition is 97.5% (active). Take `CC1=NN(C(=O)c2ccc(Br)cc2)C(O)(c2ccccc2)C1` (centres undefined): the inhibition is 16.6%. Consider `COc1ccccc1C1CCN(C(=S)Nc2ccc(Br)cc2)CC1`, for which the inhibition is 26.5%. The figure for `COc1ccc(/C=N/NC(=O)Cn2cc(C(F)(F)F)ccc2=O)cc1` is -10.7%; for `Cc1ccc(-c2noc(CSc3nnc(-c4cccs4)n3C)n2)cc1` it is -8.68%; for `CCCCC(CCC(=O)Nc1ccc(C(=O)OCC)cc1)C(=O)O` (centres undefined) it is 14.7%. For the compound `CCOC(=O)c1ccccc1NS(=O)(=O)c1ccc(OC)cc1`, the inhibition is 9.25%. As to `O=c1cc(N2CCCCC2)c(-c2ccccc2)nn1Cc1cccc(F)c1`, the inhibition is 74.7% (active). For `Cc1nc(=O)c(-c2ccccc2)c(C)n1-c1ccc(Br)cc1`, the inhibition was 3.14%. Take `COCC(=O)Nc1nnc(COc2ccccc2)s1`: the inhibition is -20.1%. In the case of `Cc1cc(C)nc(Nc2cc([N+](=O)[O-])ccc2C)n1` it was 0.9%; in that of `COc1ccccc1C(c1nnnn1C(C)(C)C)N1CCN(Cc2ccccc2)CC1` (centres undefined), -9.46%; in that of `Cc1ccc(NC(=S)NCc2ccccc2Cl)c(C)c1`, 21.4%. The figure for `CCCc1nc2ccccc2c(C(=O)OCC(=O)c2ccc3c(c2)NC(=O)CO3)c1CC` is 102% (active); for `Fc1ccc(/C=N/Nc2nc(-c3cccnc3)nc3ccccc23)cc1` it is 1.02%; for `O=C(c1ccc(Cl)cc1)N1N=C(c2ccccn2)CC1(O)C(F)(F)F` (centres undefined) it is 6.12%.

On to `CCOc1ccc(Nc2nc(Cl)nc(N3CCN(c4ccc(OC)cc4)CC3)n2)cc1`, for which the inhibition is 72.4% (active).

`Cc1nc(/N=C(\N)NC(=O)NC2CCCCC2)nc2ccccc12`: the inhibition was 33.5%.

Take `NCC(=O)c1cccc2ccc[n+]([O-])c12`: the inhibition is -8.9%. Turning to `O=C1N=C(N2CCc3ccccc3C2)S/C1=C\c1ccc(O)cc1`, the inhibition is -2.8%. For the compound `CCCCCCCCCCCCN1C(=O)CSC1c1cccnc1` (centres undefined), the inhibition is 28.5%. As to `COc1cc(/C=N/NC(=O)Nc2ccccc2)ccc1OCCOc1ccccc1C`, the inhibition is 104% (active). Turning to `CCCCNC(=O)OCCSCCS(=O)(=O)c1ccc(Cl)cc1`, the inhibition is 8.82%. For the compound `Cc1cc(C)nc(NC(=O)/C=C/c2ccc(Cl)cc2)n1`, the inhibition was 8.16%. `N#Cc1c(C(F)(F)F)cc(-c2cccs2)nc1N1CCCCC1`: the inhibition is 12.1%. With `NC(=O)COc1ccc(NC(=O)c2ccccc2-c2ccccc2)cc1`, the inhibition is 6.67%. As for `CCCCN1CCNC1=S`, the inhibition was 11%. Consider `Cn1c(SCC(=O)Nc2ccc(Cl)cc2)nc(O)cc1=O`, for which the inhibition was -3.96%. As to `Oc1ccc(-c2nnc(Nc3ccccc3)c3ccccc23)cc1`, the inhibition is 34.9%. For `O=C(Nc1ccc2c(c1)CCC2)c1cccc(S(=O)(=O)Nc2ccccc2Cl)c1`, the inhibition is 33.4%. In the case of `O=S(=O)(NCCSc1ccccn1)c1ccc(Cl)cc1` it was 15.3%. In the case of `CN1CCN(C2=NCCO2)CC1` it was 2.43%; in that of `Cc1cc(C(=O)NCCc2ccc(Cl)cc2)n(-c2ccccc2)n1`, 16.9%; in that of `Cn1c(=O)c2c(nc(N/N=C/c3cccs3)n2Cc2ccc(Br)cc2)n(C)c1=O`, 79.6% (active). The figure for `CN(C(=O)CSc1nncc2ccccc12)C1CCCCC1` is 4.17%; for `COc1ccc(CCN(C)CCN2C(=O)c3ccccc3C2=O)cc1OC` it is -9.23%; for `Cn1cccc1/C=N/NC(=O)CNc1cccc2ccccc12` it is 10.8%. With `COc1cc(C(F)(F)F)c(C(=O)N(C)c2ccc(Cl)cc2)cn1`, the inhibition was 13.6%. With `O=C(Oc1ccc(-c2nc(-c3ccccn3)no2)cc1)c1ccccc1`, the inhibition was 83.7% (active). Consider `COc1cc2[nH]c(=S)n(Cc3ccc(F)cc3)c(=O)c2cc1OC`, for which the inhibition is 90.9% (active).

As for `Cc1nnc(N/N=C/c2cccs2)[nH]c1=O`, the inhibition was 10.9%. Regarding `Cc1nnsc1C(=O)N/N=C/c1ccccc1Cl`, the inhibition is -17.2%.

In the case of `N#CC1=C(N)Oc2c(ccc3cccnc23)C1c1ccncc1` (centres undefined), the inhibition was -1.42%.

Source of the values: PubChem BioAssay AID2732 (Emory University Molecular Libraries Screening Center, 2010).
